This is part of a sample that, as a whole, favours compounds with a hit. Of some 83,000 tested, about 20% had one in any assay.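 How to read the values: 0–100, growth inhibition (40 = 60% inhibited); 0, no net growth; -100 to 0, cell death (-40 = 40% of starting cells died; -100 = all dead).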 Calls of active or inactive are those of the source. How the source made its calls: active means growth percent below 10; inactive means the rest.
Key:
Assay in all cases: NCI-60 one-dose screen, 48 h (100 = growth as untreated, 0 = no growth, -100 = all killed)
EKVX NSCLC = settings: 10 µM unless noted
SN12C renal = settings: 10 µM unless noted
UO-31 renal = settings: 10 µM unless noted
TK-10 renal = settings: 10 µM unless noted
ACHN renal = settings: 10 µM unless noted
CAKI-1 renal = settings: 10 µM
A498 renal = settings: 10 µM unless noted
CCRF-CEM leukemia = settings: 10 µM unless noted
SK-MEL-2 melanoma = settings: 10 µM unless noted
MOLT-4 leukemia = settings: 10 µM unless noted

Measured: growth

C/C(=C(/c1ccc(O)cc1)c1ccc(OCCN2CCCC2)cc1)c1ccc(Cl)cc1
inactive: EKVX NSCLC 57.4% | SN12C renal 66% | UO-31 renal 53.8% | TK-10 renal 84.5% | ACHN renal 33.7% | CAKI-1 renal 41.9% | A498 renal 56.5%

CCNCCCn1c2c(c3cc(OC)c(OC)cc3c1=O)C(=O)c1cc(OC)cnc1-2
active: ACHN renal 6.11% | CCRF-CEM leukemia 8.89%
inactive: EKVX NSCLC 43.3% | SN12C renal 20.8% | UO-31 renal 18% | TK-10 renal 64.4% | CAKI-1 renal 18.3% | A498 renal 15.8%

O=c1[nH]c2cc(Cl)ccc2n1C1CCN(c2ccc3nnc(Cl)n3n2)CC1
inactive: SK-MEL-2 melanoma 93.1% | SN12C renal 95.3% | TK-10 renal 92.9% | ACHN renal 88.2% | CAKI-1 renal 78.6% | A498 renal 61.5% | CCRF-CEM leukemia 89% | MOLT-4 leukemia 101%
active: UO-31 renal -30.9%

COc1ccc([C@@H]2[C@@H](O)C(=O)N2c2cc(OC)c(OC)c(OC)c2)cc1
active: A498 renal -20.8%
inactive: EKVX NSCLC 51.2% | SN12C renal 24.6% | UO-31 renal 29.9% | TK-10 renal 74.5% | ACHN renal 26.8% | CAKI-1 renal 25.6% | CCRF-CEM leukemia 24%

Cn1nc(Nc2ccccc2)c(C(=O)NN)c1N
inactive: SK-MEL-2 melanoma 103% | SN12C renal 97.3% | UO-31 renal 81.5% | TK-10 renal 118% | ACHN renal 97.4% | CAKI-1 renal 94.1% | A498 renal 97.2% | CCRF-CEM leukemia 91.1% | MOLT-4 leukemia 104%

C=CCn1c(SCC(=O)Nc2cccc(C(=O)/C=C/c3ccccc3Cl)c2)nc2ccccc2c1=O
inactive: EKVX NSCLC 94.7% | SN12C renal 91.5% | UO-31 renal 73% | TK-10 renal 110% | ACHN renal 96.3% | CAKI-1 renal 79.2% | A498 renal 82.8% | CCRF-CEM leukemia 93.8%

COc1ccc([C@H]2[C@H](O)C(=O)N2c2cc(OC)c(OC)c(OC)c2)cc1Cl
active: A498 renal -17%
inactive: EKVX NSCLC 50.1% | SN12C renal 22.2% | UO-31 renal 32.8% | TK-10 renal 85.4% | ACHN renal 26.6% | CAKI-1 renal 30.6% | CCRF-CEM leukemia 16.4%

COc1ccc2c(ccn2C(=O)N2c3ccccc3Sc3ccccc32)c1
active: SK-MEL-2 melanoma 4.71% | A498 renal -8.02%
inactive: SN12C renal 47.3% | UO-31 renal 55% | TK-10 renal 65.1% | ACHN renal 49.2% | CAKI-1 renal 30.9% | CCRF-CEM leukemia 18.7% | MOLT-4 leukemia 37.2%

C/C(Cc1ccc(Cl)cc1)=C(/c1ccccc1)c1ccc(OCCN)cc1
inactive: EKVX NSCLC 98.7% | SN12C renal 103% | UO-31 renal 89.7% | TK-10 renal 100% | ACHN renal 99.4% | CAKI-1 renal 92.5% | A498 renal 95.8% | CCRF-CEM leukemia 110%

COc1ccc([C@H]2[C@H](O)C(=O)N2c2cc(OC)c(OC)c(OC)c2)cc1O
inactive: EKVX NSCLC 51.2% | SN12C renal 24.6% | UO-31 renal 32.6% | TK-10 renal 81.1% | ACHN renal 28.1% | CAKI-1 renal 28.9% | CCRF-CEM leukemia 16.1%
active: A498 renal -16%

COc1cc2c3c(n(CCCNC4CCCCC4)c(=O)c2cc1OC)-c1cc2c(cc1C3=O)OCO2
inactive: UO-31 renal 84.5% | CAKI-1 renal 73.9% | A498 renal 86.2%
active: EKVX NSCLC -65.3% | SN12C renal -70.3% | TK-10 renal -95% | ACHN renal -6.15% | CCRF-CEM leukemia -25.3%

C=CCn1c(SCC(=O)Nc2cccc(C(=O)/C=C/c3cccc([N+](=O)[O-])c3)c2)nc2ccccc2c1=O
inactive: EKVX NSCLC 96% | SN12C renal 98.3% | UO-31 renal 79% | TK-10 renal 98.4% | ACHN renal 96.5% | CAKI-1 renal 81.2% | A498 renal 81.1% | CCRF-CEM leukemia 94.5%

CCN1C(=O)N(CC)C2SC(N/N=C/c3cccs3)=NC21 (stereo not drawn)
active: A498 renal -23%
inactive: SK-MEL-2 melanoma 13.5% | SN12C renal 29.9% | UO-31 renal 53.4% | TK-10 renal 84.5% | ACHN renal 32.9% | CAKI-1 renal 27.1% | CCRF-CEM leukemia 17.8% | MOLT-4 leukemia 13.3%

Cc1cc(-c2ccc3nc(N)sc3c2)nc2ccc3[nH]ncc3c12
inactive: SN12C renal 32% | UO-31 renal 51.4% | TK-10 renal 50.1% | ACHN renal 40.7% | CAKI-1 renal 20.3% | CCRF-CEM leukemia 27.1% | MOLT-4 leukemia 33.2%
active: SK-MEL-2 melanoma -3.92% | A498 renal -9.07%

Clc1ccccc1/C=C/c1nn2c(-c3ccncc3)nnc2s1
inactive: EKVX NSCLC 94.2% | SN12C renal 103% | UO-31 renal 93.1% | TK-10 renal 126% | ACHN renal 104% | CAKI-1 renal 87.9% | A498 renal 95.2% | CCRF-CEM leukemia 97.6%

C=C1C(=O)O[C@@H]2C[C@@H](C)/C=C\C(=O)[C@](C)(OC(C)=O)C[C@H](OC(=O)/C(C)=C\C)[C@@H]12
inactive: A498 renal 38.8%
active: SK-MEL-2 melanoma -15.9% | EKVX NSCLC 5.52% | UO-31 renal -88.6% | TK-10 renal -61% | ACHN renal -75.5% | CAKI-1 renal -11.1% | CCRF-CEM leukemia -17% | MOLT-4 leukemia 2.13%

Cc1ccc(/C=C/c2nn3c(-c4ccco4)nnc3s2)cc1
inactive: EKVX NSCLC 108% | SN12C renal 107% | UO-31 renal 85.6% | TK-10 renal 87.9% | ACHN renal 99.9% | CAKI-1 renal 86.8% | A498 renal 89%

CC1OC(O[C@@H]2[C@H](O)C(CO)OC(O[C@H]3COC(O[C@H]4CC[C@]5(C)[C@H]6CC[C@]78OC[C@@]9(CCC(C)(C)C[C@H]97)[C@H](O)C[C@@]8(C)[C@]6(C)CC[C@H]5C4(C)C)[C@@H](OC4OC(CO)[C@@H](O)[C@@H](O)[C@@H]4O)[C@@H]3O)[C@H]2OC2OC[C@@H](O)[C@@H](O)[C@@H]2O)[C@@H](O)[C@@H](O)[C@H]1O (stereo partly drawn)
active: SK-MEL-2 melanoma -81.4% | EKVX NSCLC -64% | UO-31 renal -90.8% | TK-10 renal -93.8% | CAKI-1 renal -95.9% | A498 renal -86.5% | CCRF-CEM leukemia -60% | MOLT-4 leukemia -61.1%

COc1cc2c3c(n(CCCNC4CCCC4)c(=O)c2cc1OC)-c1cc2c(cc1C3=O)OCO2
inactive: UO-31 renal 76.2% | CAKI-1 renal 11.7% | A498 renal 80.3%
active: EKVX NSCLC -67.4% | SN12C renal -60.9% | TK-10 renal -97% | ACHN renal -95.5% | CCRF-CEM leukemia -13.8%

COc1cc2c3c(n(CCCNC4CCC4)c(=O)c2cc1OC)-c1cc2c(cc1C3=O)OCO2
inactive: TK-10 renal 98.8% | A498 renal 74.4%
active: EKVX NSCLC -38.4% | SN12C renal -48.9% | UO-31 renal -70.9% | ACHN renal -89.7% | CAKI-1 renal -82.2% | CCRF-CEM leukemia -6.07%

N#Cc1ccc(S(=O)(=O)Nc2ccc(-c3cnc(N)[nH]3)cc2)cc1
inactive: EKVX NSCLC 105% | SN12C renal 102% | UO-31 renal 89.7% | TK-10 renal 98.6% | ACHN renal 99.7% | CAKI-1 renal 92.3% | A498 renal 101% | CCRF-CEM leukemia 98.2%

CCN1C(=O)N(CC)C2SC(N/N=C/c3ccccc3F)=NC21 (stereo not drawn)
inactive: SK-MEL-2 melanoma 12% | SN12C renal 34.6% | UO-31 renal 50.2% | TK-10 renal 87.7% | ACHN renal 34.4% | CAKI-1 renal 31.3% | CCRF-CEM leukemia 20% | MOLT-4 leukemia 15.5%
active: A498 renal -22.1%

C=CCn1c(SCC(=O)Nc2cccc(C(=O)/C=C/c3ccc(C)cc3)c2)nc2ccccc2c1=O
inactive: EKVX NSCLC 91.5% | SN12C renal 91.5% | UO-31 renal 63.9% | TK-10 renal 105% | ACHN renal 89.5% | CAKI-1 renal 80% | A498 renal 85.9% | CCRF-CEM leukemia 98.4%

COc1ccc(NC(=O)[C@H](C)NC(=O)OC(C)(C)C)cc1C(=O)Nc1cccc(-c2cc(=O)c3c(OC)c(OC)c(OC)cc3o2)c1
inactive: UO-31 renal 16.8% | ACHN renal 10.3% | CAKI-1 renal 17.4%
active: EKVX NSCLC 3.7% | SN12C renal 2.23% | TK-10 renal -3.36% | A498 renal -53.3% | CCRF-CEM leukemia 3.69% | MOLT-4 leukemia 7.83%

COc1ccccc1N1CCN(C2=NN=C(c3cccc(Cl)c3)c3ccccc3C2)CC1
inactive: EKVX NSCLC 40.9% | SN12C renal 21.2% | UO-31 renal 24% | TK-10 renal 27.8% | ACHN renal 28.5% | CAKI-1 renal 29.7% | CCRF-CEM leukemia 10.1% | MOLT-4 leukemia 17.6%
active: A498 renal -16.6%

CS(=O)c1nccc(-c2c(-c3ccc(F)c(OCc4ccc(F)cc4)c3)nc3sccn23)n1 (stereo not drawn)
inactive: EKVX NSCLC 75.2% | SN12C renal 93.6% | UO-31 renal 89.3% | TK-10 renal 108% | ACHN renal 77.2% | CAKI-1 renal 70.8% | A498 renal 88.2% | CCRF-CEM leukemia 45.8%

COc1ccc([C@@H]2[C@@H](O)C(=O)N2c2cc(OC)c(OC)c(OC)c2)cc1Cl
active: A498 renal -16.9%
inactive: EKVX NSCLC 52.4% | SN12C renal 25.6% | UO-31 renal 31.8% | TK-10 renal 89.4% | ACHN renal 27.9% | CAKI-1 renal 30.6% | CCRF-CEM leukemia 19.6%

Source: PubChem BioAssay (NCI)
